46 molecules from PubChem BioAssay AID1851 (National Center for Advancing Translational Sciences (NCATS), 2009) can be followed below.

Among all 16,000 compounds or so, about 5,800 (36%) were called active. Another 23% or so got no clear call; they are omitted. The call rests on the fitted dose curve; in most records, active means well fitted curve in the direction sought with a large enough effect; inconclusive means small, poorly fitted or top-dose-only effect, or effect the other way; inactive means no such curve, though single readings can be large or run the other way. The list shows a part of the results.

What is called AC50 is the concentration at which the activity in the assay is half-maximal.
On the % scale 0 is the no-effect control and ±100 the full control effect.

The target of this assay is Cytochrome P450 2C19 (Homo sapiens) (UniProt P33261). The assay can be described thus: Cytochrome panel assay with activity outcomes. The following applies: recombinant CYP, pro-luciferin dealkylation, luminescence, p450-cyp2c19; series mostly up to 57.1 µM; activity, negative = inhibition: at the top concentration.
Cytochrome P450 2C19 (Homo sapiens), sequence (P33261 whole entry, looked up): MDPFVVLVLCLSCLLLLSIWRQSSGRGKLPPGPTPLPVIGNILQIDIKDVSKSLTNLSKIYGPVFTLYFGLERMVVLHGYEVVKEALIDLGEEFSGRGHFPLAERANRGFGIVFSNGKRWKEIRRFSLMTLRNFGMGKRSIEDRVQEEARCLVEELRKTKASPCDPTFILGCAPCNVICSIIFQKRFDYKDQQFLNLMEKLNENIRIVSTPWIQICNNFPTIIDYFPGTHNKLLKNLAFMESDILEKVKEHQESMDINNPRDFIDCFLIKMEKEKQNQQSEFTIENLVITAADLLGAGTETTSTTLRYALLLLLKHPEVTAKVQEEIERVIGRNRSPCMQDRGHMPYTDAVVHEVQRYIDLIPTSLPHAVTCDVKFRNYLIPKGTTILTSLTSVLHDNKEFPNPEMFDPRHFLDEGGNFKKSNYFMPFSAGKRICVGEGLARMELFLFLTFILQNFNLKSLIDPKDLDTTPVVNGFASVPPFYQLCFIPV
In the case of `COC(=O)C(NC(=O)c1ccc(Cl)cc1)(Nc1nc(C)cs1)C(F)(F)F` (stereo unspecified), the AC50 was 5.01 µM (active).

On to `COc1ccccc1CNc1ncncc1-c1ccc(C(=O)N(C)C)cc1`, for which the “activity, negative = inhibition” value was -41.5% (inactive).

`N[C@@H](C(=O)O)c1ccc(C(=O)O)c(O)c1`: the “activity, negative = inhibition” value was 20.8% (inactive).

`NC(N)=NC(=O)c1nc(Cl)c(N)nc1N`: the “activity, negative = inhibition” value was -14.1% (inactive).

For `CN(C)CCCO[C@H]1[C@H]([C@H](O)CO)O[C@H]2OC(C)(C)O[C@@H]21`, the “activity, negative = inhibition” value was 36.3% (inactive).

Turning to `CCC1(C)Cc2c(sc3nnn(CC(=O)Nc4cccc5ccccc45)c(=O)c23)CO1` (stereo unspecified), the half-maximal activity concentration (AC50) was 15.8 µM (active).

Regarding `CC1CCC(C(=O)O)([C@H](Br)C(=O)O)CC1` (stereo partly specified), the activity, negative = inhibition is -0.894% [at 11.4 µM] (inactive).

For `c1ccc(/C(=N/Nc2nc3ccccc3s2)c2ccccn2)cc1`, the “activity, negative = inhibition” value is -42.9% [at 11.4 µM] (inactive).

As for `NC(=S)Nc1cccc2cccnc12`, the “activity, negative = inhibition” value was -16.1% (inactive).

As to `CN1C(=O)C(CC(N)=O)N(NC(=O)c2ccc(Cl)cc2)C1=S` (stereo unspecified), the “activity, negative = inhibition” value is -1.48% (inactive).

Regarding `O=C(Cc1ccc2c(c1)CCCC2)Nc1ccccc1Br`, the AC50 was 3.55 µM (active).

As to `CCOC(=O)Cc1csc(NC(=O)c2ccc(Cl)nc2)n1`, the concentration at half-maximal activity (AC50) is 10 µM (active).

Consider `c1ccc(-c2nc3ccccn3c2NCc2ccc3c(c2)OCO3)cc1`, for which the AC50 is 0.316 µM (active).

On to `NC(=O)C1(N2CCCCC2)CCN(C(=O)c2ccc(-n3cnnn3)cc2)CC1`, for which the “activity, negative = inhibition” value is -7.9% (inactive).

For the molecule `COc1ccc(S(=O)(=O)N2CCN(CC(=O)Nc3cc(OC)cc(OC)c3)CC2)cc1`, the AC50 is 14.1 µM (active).

`Cc1cc(C)cc(C(=O)N(NC(=O)Nc2ccc(Cl)cc2)C(C)(C)C)c1`: the AC50 is 1.58 µM (active).

As for `C[C@H](C(=O)c1ccncc1)c1ccccn1`, the activity, negative = inhibition was -37.2% [at 11.4 µM] (inactive).

On to `CN(C)S(=O)(=O)c1ccc(Nc2ccc(O)c3c2C(=O)c2c([N+](=O)[O-])ccc(O)c2C3=O)cc1`, for which the “activity, negative = inhibition” value was -34.2% [at 11.4 µM] (inactive).

Regarding `COc1cc(C(=O)OCC(=O)Nc2cc(C)on2)cc(OC)c1OC`, the “activity, negative = inhibition” value was -28.1% (inactive).

Turning to `Cc1ccc(-n2c(-c3cc(C)n(C)n3)n[nH]c2=S)cc1`, the “activity, negative = inhibition” value was 17.3% (inactive).

Turning to `COC(=O)CSc1cc(C(F)(F)F)nc(-c2ccccn2)n1`, the “activity, negative = inhibition” value is -4.93% (inactive).

With `CCCOc1ccc(C(=O)CCNc2ccc(C)c(Cl)c2)cc1`, the AC50 was 0.398 µM (active).

With `CCOC(=O)C1CCCN(C/C=C/c2ccccc2[N+](=O)[O-])C1` (stereo unspecified), the AC50 was 3.98 µM (active).

Take `CN(CCO)c1nc(N)c2c(N)nc3c(c2c1C#N)CC(=O)N3C1CCCC1`: the “activity, negative = inhibition” value is -14.8% (inactive).

Consider `O=C(NCc1cccs1)C1CCN(S(=O)(=O)c2cccc3nsnc23)CC1`, for which the “activity, negative = inhibition” value is -20.4% (inactive).

For the molecule `CC(C)c1ccc(C(=O)CC2(O)C(=O)N(CN3CCOCC3)c3ccccc32)cc1` (stereo unspecified), the AC50 was 2.24 µM (active).

In the case of `CCCCOC(=O)c1cc2c(cn1)[nH]c1ccccc12`, the AC50 was 5.01 µM (active).

`O=C(CCCCn1c(=S)[nH]c2ccsc2c1=O)NCc1ccco1`: the AC50 is 14.1 µM (active).

As for `COCCn1c(=O)c(-c2ccc(F)cc2)nc2cnc(N(C)C)nc21`, the “activity, negative = inhibition” value is -11.5% (inactive).

Consider `Cc1ccc(CC(=O)N2CC(C)OC(C)C2)cc1` (stereo unspecified), for which the AC50 was 8.91 µM (active).

As for `Nc1ncnc2c1ncn2[C@@H]1CCCO1`, the “activity, negative = inhibition” value was 14.6% (inactive).

As for `N#Cc1cccc(-c2nc3cnc(Oc4cccc(Cl)c4)nc3n(C3CC3)c2=O)c1`, the “activity, negative = inhibition” value was -30.1% (inactive).

Consider `c1cc(-c2sc(-c3ccncc3)c(-c3ccncc3)c2-c2ccncc2)ccn1`, for which the concentration at half-maximal activity (AC50) is 1.58 µM (active).

For the molecule `O=C(N/N=C/c1ccc(F)cc1)c1ccc(Br)cc1`, the “activity, negative = inhibition” value is -28.4% (inactive).

With `CCOC(=O)N1CCN(C(=O)c2ccc3c(=O)n(-c4ccc(OC)cc4)c(=S)[nH]c3c2)CC1`, the “activity, negative = inhibition” value is -5.12% (inactive).

Turning to `COc1cccc(Cn2c(=O)cnc3cnc(Nc4cccc(OC)c4)nc32)c1`, the concentration at half-maximal activity (AC50) was 3.98 µM (active).

With `CC(C)c1ccccc1-n1c(SCC(=O)N2CCN(c3ccccc3)CC2)nnc1-c1cccnc1`, the AC50 is 11.2 µM (active).

With `COc1ccc(CNc2ncncc2-c2cccc(C#N)c2)c(OC)c1`, the half-maximal activity concentration (AC50) was 5.01 µM (active).

Regarding `COc1ccc(/C=N/Nc2snc(SC)c2C#N)cc1OC`, the concentration at half-maximal activity (AC50) was 5.01 µM (active).

Turning to `CCCNC(=O)OC[C@@H]1O[C@H](CCO/N=C2\c3cc(OC)ccc3O[C@H](c3cccc(OC)c3)[C@H]2O)C=C[C@@H]1Oc1ccc(OC)cc1`, the AC50 was 1.58 µM (active).

Regarding `Cc1ccc(CS(=O)(=O)CCC(=O)NCCCOC(C)C)cc1`, the “activity, negative = inhibition” value is -10.4% (inactive).

For the molecule `C=CCOC(=O)C1=C(C)NC(SCC(=O)OCC)=C(C#N)C1c1ccc(C)cc1` (stereo unspecified), the concentration at half-maximal activity (AC50) was 2.82 µM (active).

For `Cc1ccc(-n2[nH]c(C)c(C=Nc3ccc4[nH]c(=O)[nH]c4c3)c2=O)cc1C`, the “activity, negative = inhibition” value is -6.05% (inactive).

For `CN(C)CCNc1nc2c(c(=O)n(C)c(=O)n2C)n1C`, the activity, negative = inhibition was -4.31% [at 11.4 µM] (inactive).

For the molecule `Cc1ncn(-c2ccccc2O)c1C`, the “activity, negative = inhibition” value was -11% [at 11.4 µM] (inactive).

On to `N#Cc1cccc(-c2nccc(-n3ccnc3)n2)c1`, for which the AC50 is 7.94 µM (active).
